About 83,000 compounds went through this panel and 20% of them were active in at least one assay; those are over-represented in the sample as a whole.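 The test compound was applied at a single concentration to cells in 96-well plates for 48 hours, and percent growth was recorded.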 Unmarked numbers belong to inactive results. The source made the active and inactive calls.

The subject of this assay is SK-MEL-28 melanoma. Briefly: NCI-60 one-dose screen, 48 h (100 = growth as untreated, 0 = no growth, -100 = all killed). The conditions noted are these: 10 µM unless noted. The procedure:
Growth inhibition of the SK-MEL-28 human tumor cell line is measured as a screen for anti-cancer activity. Cells are grown in 96 well plates and exposed to the test compound for 48 hours. Compounds are tested at a single concentration, which is 10^-5 M for most compounds. The reported endpoint is percent growth (GI% or GIPRCNT), where numbers from 0 - 100% represent growth inhibition, and numbers from -100% - 0 represent cell death. For example, a value of 40 represents 60% growth inhibition. A value of 0 means no net growth occurred over the course of the experiment. A value of -40 indicates 40% of cells at the beginning of the experiment died by the end of the experiment. A value of -100 means all cells are dead at the end of the experiment.
NCI-60 Human Tumor Cell Lines Screen was performed using the standard one-dose NCI protocol, which is described in more detail at https://dtp.cancer.gov/discovery_development/nci-60/default.htm.
Compounds with GIPRCNT values below 10 were considered active. Activity score was based on GIPRCNT using the following formula: […]
Score is 0 for GIPRCNT values of 100 or above, 50 for GIPRCNT values of 0, and 100 for GIPRCNT values of -100.
Turning to `C/C(=C\CCc1ccoc1)CC/C=C(\C)CCCN1CCOCC1`, the growth was 80.4%. The same measure for `Cc1ccc(C(=O)Cc2ccccc2)c(O)c1`: 117%; for `COc1cc(Cl)cc(-c2nn(-c3cccc(NC(=O)c4cc(C(F)(F)F)cc(C(F)(F)F)c4)c3)cc2-c2ccncc2)c1`: 78.8%. The same measure for `COc1cc(C2CC(c3ccc(C)cc3)=NN2C=O)ccc1OCCN(C)C` (stereo not given): 107%.

Take `Cc1nn(-c2nc3ccccc3s2)c(C)c1Oc1ccccc1O`: the growth is 22.1%.

For the molecule `N/C(=N\C(N)=N\c1nc2ccccc2s1)c1ccnc(Cl)c1`, the growth is 62.2%. `Cc1cnc2nc(-c3ccc(N(C)C)cc3)cn2c1`: the growth was 123%. Next, `CCNCCCn1c2c(c3ccc(F)cc3c1=O)C(=O)c1cc(OC)cnc1-2`: 8.91% (active); `CCCCCc1c(C)[nH]c(/C=C2\N=C(c3ccc[nH]3)C=C2Oc2ccccc2)c1C`: -95.1% [100 µM] (active); `COc1ccc([N+](=O)[O-])c(S(=O)(=O)c2ccc(Cl)cc2)n1`: 82%. Next, `O=C(Nc1ccc(Cl)cc1)Nc1nc2ccc(OC(F)(F)F)cc2o1`: 108%.

`CC(=O)Nc1c(Cl)cc2c(c1Cl)Cc1ccccc1-2`: the growth was 124%.

For the molecule `O=c1[nH]c(SCc2ccccc2)nc2nc(Nc3ccc(NC(=S)Nc4ccccc4)cc3)nc(-c3ccc(O)cc3O)c12`, the growth is 94.3%. As to `CN[C@@H]1C(OC2[C@H](O[C@H]3[C@H](O)[C@@H](O)[C@H](N=C(N)N)[C@@H](O)[C@@H]3N=C(N)N)OC(C)[C@]2(O)CO)OC(CO)C(O)C1O` (stereo not given in full), the growth was 104%. Turning to `COc1ccc(C2=NN(C=O)C(c3cccc(Nc4ccnc5cc(Cl)ccc45)c3)C2)cc1` (stereo not given), the growth is 50.6%.

As for `COc1cc(/C=C/C(=O)C(C(=O)/C=C/c2ccc(OC(=O)CCNC34CC5CC(CC(C5)C3)C4)c(OC)c2)C(=O)CCNC23CC4CC(CC(C4)C2)C3)ccc1OC(=O)CCNC12CC3CC(CC(C3)C1)C2` (stereo not given), the growth was -8.59% (active). For the molecule `O=C(COc1cccc(/C=C2\Cc3ccccc3C2=O)c1)c1ccc(Cl)cc1`, the growth is 104%.

As for `Fc1ccc(-c2nn3c(-c4cc(C(F)(F)F)cc(C(F)(F)F)c4)nnc3s2)cc1`, the growth is 72%.

Turning to `NS(=O)(=O)c1ccc(-n2ncc3c(N/N=C/c4ccccc4)ncnc32)cc1`, the growth was 95.3%. Consider `COC(=O)[C@H](Cc1cn(C)cn1)NC(=O)[C@H](Cc1ccccc1)NC(=O)Nc1cc(C(F)(F)F)cc(C(F)(F)F)c1`, for which the growth was -96.6% [100 µM] (active). Next, `COc1cc(-c2nnc(-c3nc(-c4cc(OC)c(OC)c(OC)c4)n4ccccc34)o2)ccc1N`: 97.8%; `O=C(COc1ccc(/C=C2\Oc3ccc4ccccc4c3C2=O)cc1)c1ccc(Cl)cc1`: 112%. Next, `COC(=O)c1cc2oc(/C=N\NC(=O)c3cc4oc(C)c(C)c4[nH]3)cc2[nH]1`: 110%; `c1ccc(-c2n(Cc3ccc4ccccc4c3)cc[n+]2Cc2ccc3ccccc3c2)cc1`: -84.2% (active). As for `C/C=C(/C(=C/C)c1ccc(O)cc1)c1ccc(O)cc1`, the growth was 52.4%. With `Cc1ccc(/C=C/C(=O)c2ccc(F)cc2)s1`, the growth is 105%.

As to `CCc1nn2c(-c3ccc(Cl)cc3C)c(-c3cc(OC)c(OC)c(OC)c3)nc2s1`, the growth was 80.8%.

Consider `COc1ccc(C(=O)COc2cccc(/C=C3\COc4ccc5ccccc5c4C3=O)c2)cc1`, for which the growth was 106%.

As to `C[C@H]1c2cccc(O)c2C(O)=C2C(=O)[C@]3(O)C(O)=C(C(N)=O)C(=O)[C@@H](N(C)C)[C@@H]3[C@@H](O)[C@@H]21`, the growth is 65.4%. Next, `COc1ccc2cc(C3=CC(=O)CCC3)ccc2c1`: 115%. As to `CN1CCC[C@@H]1CCO[C@](C)(c1ccccc1)c1ccc(Cl)cc1`, the growth was 44.3%. Next, `N#CC1c2ccccc2C=CN1C(=O)N(c1ccccc1)c1ccccc1` (stereo not given): 67%; `CC(=O)Nc1ccc(C(=O)COc2cccc(/C=C3\CCc4ccccc4C3=O)c2)cc1`: 109%; `COP(=O)(OC)C(c1ccccc1)(c1ccccc1)c1ccccc1`: 109%. On to `N#Cc1c(NC(=O)c2ccco2)[n+]([O-])c2ccccc2[n+]1[O-]`, for which the growth was 104%. As to `C=C1CCC2C3(C)COC(c4ccccc4)OC3CCC2(C)C1C/C=C1/C(=O)OCC1OC(C)=O` (stereo not given), the growth was 118%. The same measure for `O=C(/C=C(\Nc1ccccc1)c1ccccc1)c1cn(-c2ccc([N+](=O)[O-])cc2)nn1`: 83.7%; for `COc1ccc(/C=C/C(=O)c2cccc(NS(C)(=O)=O)c2)cc1`: 110%; for `CCCCCCC(CC#N)(CCC)CCCC` (stereo not given): 104%. Consider `OCCCc1n(Cc2ccc3ccccc3c2)c2ccccc2[n+]1Cc1ccc2ccccc2c1`, for which the growth was -28% (active).

The values above are taken from PubChem BioAssay (NCI).
